Results on 13 molecules are retold here after PubChem BioAssay (NCATS).

Assay [1] is described as follows: Quantitative High-Throughput drug screen in 47 multiple myeloma cell lines against the NCATS MIPE library collection: KMM1_JCRB cell viability assay (AID 1918960). Note: nearly all actives have a fitted effect of over 30% in size. Note: potency is the fitted concentration of half-maximal effect. A digest of the protocol:
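Here, 48 h treatment with MIPE 4.0 agents at 37 °C preceded an ATP luminescence read. Plating density was 500 cells per well.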

Assay [2] is described as follows: Quantitative High-Throughput drug screen in 47 multiple myeloma cell lines against the NCATS MIPE library collection: KHM11_PLB cell viability assay (AID 1918962). Note: nearly all actives have a fitted effect of over 35% in size. Note: potency is the fitted concentration of half-maximal effect. A digest of the protocol: (§1)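 Primary qHTS used for cherry-picking: cells at 500/well, library compounds for 48 h (37C, 5% CO2), luminescent ATP assay.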
Assay [3] is described as follows: Quantitative High-Throughput drug screen in 47 multiple myeloma cell lines against the NCATS MIPE library collection: INA6_PLB cell viability assay (AID 1918965; note: nearly all actives have a fitted effect of over 55% in size; note: potency is the fitted concentration of half-maximal effect). The method, boiled down: (§2)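 We plated 500 myeloma cells per well, pinned in MIPE 4.0 compounds, and incubated for 48 hours at 37C. ATP was then quantified with CellTiter-Glo, with DMSO and media-only wells defining 100% and 0%.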

Assay [4] can be described thus: Quantitative High-Throughput drug screen in 47 multiple myeloma cell lines against the NCATS MIPE library collection: JJN3_DSMZ cell viability assay (AID 1918966; note: nearly all actives have a fitted effect of over 50% in size; note: potency is the fitted concentration of half-maximal effect). The method, boiled down:
(§3)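 Inhibition of cell viability is measured here. Each line was plated at 500 cells per well, treated with MIPE 4.0 drugs, kept 48 hours at 37C, then assayed for ATP content by CellTiter-Glo luminescence.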

A short description of assay [5]: Quantitative High-Throughput drug screen in 47 multiple myeloma cell lines against the NCATS MIPE library collection: H1112_PLB cell viability assay (AID 1918967; note: nearly all actives have a fitted effect of over 30% in size; note: potency is the fitted concentration of half-maximal effect). The method, boiled down:
as §3

A short description of assay [6]: Quantitative High-Throughput drug screen in 47 multiple myeloma cell lines against the NCATS MIPE library collection: Karpas25_ECACC cell viability assay (AID 1918968; note: nearly all actives have a fitted effect of over 35% in size; note: potency is the fitted concentration of half-maximal effect). A digest of the protocol:
as §3

Assay [7] can be described thus: Quantitative High-Throughput drug screen in 47 multiple myeloma cell lines against the NCATS MIPE library collection: KMS27_JCRB cell viability assay (AID 1918970). Note: nearly all actives have a fitted effect of over 30% in size. Note: potency is the fitted concentration of half-maximal effect. The conditions noted are these: KMS27 myeloma cells, CellTiter-Glo ATP viability, 48 h; viability (% of DMSO): at 45.8 µM (top of the series). A digest of the protocol: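 Each line is seeded at 500 cells per well and treated with library compounds for 48 hours under 37 °C, 5% CO2. CellTiter-Glo is then added for 5 min at room temperature before median relative luminescence is recorded.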
Background: Cellular ATP, detected with luciferase, serves as a proxy for viable cell number.

Assay [8] can be described thus: Quantitative High-Throughput drug screen in 47 multiple myeloma cell lines against the NCATS MIPE library collection: KMS12BM_JCRB cell viability assay (AID 1918971). Note: nearly all actives have a fitted effect of over 35% in size. Note: potency is the fitted concentration of half-maximal effect. A digest of the protocol:
(§4)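 CellTiter-Glo luminescence (ATP) after 48 h compound exposure, 37C/5% CO2; 500 cells/well; MIPE 4.0 approved/investigational drugs pinned in; DMSO = 100%, media only = 0% viability.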

Assay [9] can be described thus: Quantitative High-Throughput drug screen in 47 multiple myeloma cell lines against the NCATS MIPE library collection: KMS12PE_JCRB cell viability assay (AID 1918972). Note: nearly all actives have a fitted effect of over 30% in size. Note: potency is the fitted concentration of half-maximal effect. A digest of the protocol: as §2
A short description of assay [10]: Quantitative High-Throughput drug screen in 47 multiple myeloma cell lines against the NCATS MIPE library collection: KMS20_JCRB cell viability assay (AID 1918973). Note: nearly all actives have a fitted effect of over 45% in size. Note: potency is the fitted concentration of half-maximal effect. The method, boiled down: as §3
Assay [11] in a line: Quantitative High-Throughput drug screen in 47 multiple myeloma cell lines against the NCATS MIPE library collection: KMS26_JCRB cell viability assay (AID 1918975). Note: nearly all actives have a fitted effect of over 45% in size. Note: potency is the fitted concentration of half-maximal effect. The method, boiled down: as §4
The nature of assay [12]: Quantitative High-Throughput drug screen in 47 multiple myeloma cell lines against the NCATS MIPE library collection: MMM1_PLB cell viability assay (AID 1918976). Note: nearly all actives have a fitted effect of over 35% in size. Note: potency is the fitted concentration of half-maximal effect. The method, boiled down:
(§5)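 Plated at 500 cells per well, myeloma lines received MIPE 4.0 compounds by pin tool. Following 48 h culture at 37 °C, CellTiter-Glo luminescence gave viability relative to DMSO and media-only controls.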

The nature of assay [13]: Quantitative High-Throughput drug screen in 47 multiple myeloma cell lines against the NCATS MIPE library collection: MOLP8_DSMZ cell viability assay (AID 1918977). Note: nearly all actives have a fitted effect of over 45% in size. Note: potency is the fitted concentration of half-maximal effect. A digest of the protocol: as §5
The nature of assay [14]: Quantitative High-Throughput drug screen in 47 multiple myeloma cell lines against the NCATS MIPE library collection: NCIH929_DSMZ cell viability assay (AID 1918978). Note: nearly all actives have a fitted effect of over 35% in size. Note: potency is the fitted concentration of half-maximal effect. The method, boiled down:
as §5

Assay [15] can be described thus: Quantitative High-Throughput drug screen in 47 multiple myeloma cell lines against the NCATS MIPE library collection: JIM3_ECACC cell viability assay (AID 1918963; note: nearly all actives have a fitted effect of over 35% in size; note: potency is the fitted concentration of half-maximal effect). A digest of the protocol:
as §1

Assay [16] can be described thus: Quantitative High-Throughput drug screen in 47 multiple myeloma cell lines against the NCATS MIPE library collection: OCIMY1_PLB cell viability assay (AID 1918979). Note: nearly all actives have a fitted effect of over 35% in size. The method, boiled down:
as §5

A short description of assay [17]: Quantitative High-Throughput drug screen in 47 multiple myeloma cell lines against the NCATS MIPE library collection: JIM1_ECACC cell viability assay (AID 1918964; note: potency is the fitted concentration of half-maximal effect). A digest of the protocol: as §3
The nature of assay [18]: Quantitative High-Throughput drug screen in 47 multiple myeloma cell lines against the NCATS MIPE library collection: Karpas620_DSMZ cell viability assay (AID 1918959). Note: nearly all actives have a fitted effect of over 30% in size. A digest of the protocol:
as §1

The nature of assay [19]: Quantitative High-Throughput drug screen in 47 multiple myeloma cell lines against the NCATS MIPE library collection: Karpas417_ECACC cell viability assay (AID 1918961). Note: potency is the fitted concentration of half-maximal effect. The conditions noted are these: Karpas417 myeloma viability, CellTiter-Glo ATP luminescence, 48 h; viability (% of DMSO): at 45.8 µM (top of the series). The method, boiled down: as §2
A short description of assay [20]: Quantitative High-Throughput drug screen in 47 multiple myeloma cell lines against the NCATS MIPE library collection: KMS21BM_JCRB cell viability assay (AID 1918974). Note: potency is the fitted concentration of half-maximal effect. The conditions noted are these: ATP luminescence, 48 h; viability: at 45.8 µM (top of the series). The method, boiled down:
as §3

Results filed as inconclusive are left out. Calls of active or inactive are those of the source. Calls come from the whole dose curve; as a rule, active = well fitted curve in the direction sought with a large enough effect; inconclusive = small, poorly fitted or top-dose-only effect, or another doubt; inactive = no such curve, though single readings can be large; an effect the other way counts as inactive or inconclusive.

On to `COc1cc([C@@H]2c3cc4c(cc3[C@H](O)[C@H]3COC(=O)[C@@H]23)OCO4)cc(OC)c1OC`, for which the Potency in [1] is 83.3 nM (active); in assay [2], 105 nM (active); in assay [3] it was 148 nM (active); in [4] it was 526 nM (active); in [5], 526 nM (active); in [6], 187 nM (active). The Potency in [7] was 52.6 nM (active); in assay [8] it was 148 nM (active); in assay [9], 118 nM (active); in assay [10] it was 1320 nM (active); in assay [11], 372 nM (active); in assay [12] it was 469 nM (active). For the same molecule, the Potency is 469 nM (active) in assay [13] and 590 nM (active) in [14].

In the case of `CC(=O)C1=C(O)C=C2Oc3c(C(C)=O)c(O)c(C)c(O)c3C2(C)C1=O` (centres undefined), the Potency result in assay [1], in assay [2], in assay [15], in [3], in [5] and in assay [8] was “inactive” in each case. Also, the Potency result in assay [14] and in [16] was “inactive” throughout.

Take `Cc1cnc(NC(=O)Nc2cc(Br)c(C)cc2OC[C@@H]2CNCCO2)cn1`: the Potency was 743 nM (active) in assay [1]; 935 nM (active) in assay [15]; 1050 nM (active) in [17]; 469 nM (active) in assay [3]; 5900 nM (active) in assay [5]; 16600 nM (active) in [6]. The Potency is 9350 nM (active) in assay [8]; 833 nM (active) in assay [9]; 5260 nM (active) in [10]; 16600 nM (active) in assay [11]; 18700 nM (active) in [12]; 4690 nM (active) in assay [13]. The Potency in [14] is 7430 nM (active).

With `CC(=O)OCC(=O)[C@@]12N=C(C)O[C@H]1C[C@H]1[C@@H]3CCC4=CC(=O)C=C[C@]4(C)[C@@H]3[C@@H](O)C[C@@]12C`, the Potency entry in assay [18], in assay [8], in [9], in assay [11] and in [12] was “inactive” each time. For the same molecule, the Potency in [3] was 11800 nM (active); in [6], 5260 nM (active); in [13], 16600 nM (active).

Regarding `CC(=O)O[C@@]12CO[C@H]1C[C@H](O)[C@@]1(C)C(=O)[C@H](O)C3=C(C)[C@@H](OC(=O)C(O)[C@@H](NC(=O)OC(C)(C)C)c4ccccc4)C[C@@](O)([C@@H](OC(=O)c4ccccc4)[C@@H]21)C3(C)C` (some centres undefined), the Potency result in assay [1], in assay [15], in assay [17], in [4], in assay [5] and in [6] was “inactive” in each case. The Potency result in [7], in assay [8], in assay [13], in [14] and in [16] was “inactive” each time.

With `CC(=O)NC(CS)C(=O)O` (centres undefined), the Potency result in assay [1], in assay [2], in assay [15], in assay [5], in [6] and in [10] was “inactive” in each case. The Potency is 2960 nM (active) in [3] and 18700 nM (active) in assay [12].

For `NC1=N[C@H]2[C@H](CS[C@H]2CCCCC(=O)O)N1`, the Potency result in assay [1], in assay [15], in [3], in assay [5], in assay [6] and in assay [7] was “inactive” each time. Besides, the Potency entry in assay [8], in assay [9], in assay [11], in assay [13], in assay [14] and in assay [16] was “inactive” in each case.

As for `CCOC(=O)N1CCN([N+]([O-])=NOc2ccc([N+](=O)[O-])cc2C#N)CC1`, the Potency in assay [1] was 1180 nM (active); in [19], 66.2 nM (active); in assay [15], 1050 nM (active); in assay [3], 1180 nM (active); in [5], 526 nM (active); in assay [7] it was 372 nM (active). Also, the Potency in assay [8] is 1480 nM (active); in [9] it was 833 nM (active); in assay [11] it was 935 nM (active); in [12] it was 526 nM (active); in assay [14], 2960 nM (active).

Take `C=CC(=O)Nc1cccc(Nc2nc(NC3CCC(N(C)C)CC3)nc3c2ncn3C(C)C)c1` (centres undefined): the Potency in [1] is 13.2 nM (active); in [2], 372 nM (active); in assay [15] it was 332 nM (active); in [17], 1 nM (active); in assay [3] it was 296 nM (active); in assay [4], 10.5 nM (active). Moreover, the Potency was 29.6 nM (active) in [6]; 10.5 nM (active) in assay [7]; 469 nM (active) in assay [8]; 11.8 nM (active) in assay [9]; 93.5 nM (active) in assay [10]; 16.6 nM (active) in assay [20]. Moreover, the Potency is 235 nM (active) in [11], 1050 nM (active) in assay [12], 166 nM (active) in assay [13] and 37.2 nM (active) in [14].

Consider `C[C@H]1O[C@H](O[C@H]2[C@H](O)[C@@H](O)[C@@H](O[C@H]3[C@H](O)[C@@H](O)C(O)O[C@H]3CO)O[C@H]2CO)[C@H](O)[C@@H](O)[C@H]1N[C@H]1C=C(CO)[C@@H](O)[C@H](O)[C@@H]1O` (some centres undefined), for which the Potency entry in assay [1], in assay [2], in [15], in assay [3], in assay [5] and in assay [11] was “inactive” in each case. For the same molecule, the Potency entry in [13] and in assay [16] was “inactive” in each case.

Take `O=C(O)C[C@H](O)C[C@H](O)C=Cc1c(C2CC2)nc2ccccc2c1-c1ccc(F)cc1`: the Potency was 5900 nM (active) in assay [1]; 7430 nM (active) in assay [2]; 14800 nM (active) in assay [15]; 935 nM (active) in [17]; 4180 nM (active) in assay [3]; 13200 nM (active) in assay [5]. Further, the Potency in assay [6] is 4690 nM (active); in assay [7], 3320 nM (active); in assay [9] it was 3720 nM (active); in assay [11], 18700 nM (active); in assay [12], 14800 nM (active); in assay [13], 4690 nM (active). Further, the Potency in [14] is 3720 nM (active).

Consider `Nc1ccn(C[C@@H](CO)OCP(=O)(O)O)c(=O)n1`, for which the Potency result in assay [1], in assay [15], in [17], in assay [4], in assay [7] and in assay [8] was “inactive” in each case. For the same molecule, the Potency entry in assay [9], in assay [11], in assay [13] and in assay [14] was “inactive” throughout.

Turning to `CC(=O)O[C@H]1C[C@@H]2CC[C@H]3[C@H]4C[C@H]([N+]5(C)CCCCC5)[C@@H](OC(C)=O)[C@@]4(C)CC[C@@H]3[C@@]2(C)C[C@H]1N1CCCCC1`, the Potency entry in assay [1], in assay [19], in assay [15], in [3], in assay [6] and in assay [7] was “inactive” in each case. For the same molecule, the Potency result in [8], in [9], in assay [20], in [11], in assay [13] and in assay [14] was “inactive” each time.
